According to PubChem BioAssay (NCI):
About 83,000 compounds went through this panel and 20% of them were active in at least one assay; those are over-represented in the sample as a whole.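 Treatment: one concentration, 48 hours, 96-well format. Scoring: percent growth, with anything below 10 considered active.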 Activity calls are given as the source filed them.

How the values were obtained:
Assay in all cases: NCI-60 one-dose screen, 48 h (100 = growth as untreated, 0 = no growth, -100 = all killed)
Settings in all cases: 10 µM unless noted
[1] = system: SR leukemia
[2] = system: RPMI-8226 leukemia
[3] = system: OVCAR-8 ovarian
[4] = system: OVCAR-5 ovarian
[5] = system: OVCAR-4 ovarian
[6] = system: SK-OV-3 ovarian
[7] = system: IGROV1 ovarian
[8] = system: OVCAR-3 ovarian
[9] = system: HS 578T breast
[10] = system: NCI/ADR-RES ovarian

Measured: growth

COc1cc(C(=O)n2nc(N3CCOCC3)c3cc(-n4cccc4)ccc32)cc(OC)c1OC
active: [1] 6.85%
inactive: [2] 42.6% | [3] 64% | [4] 98.3% | [5] 68.5% | [6] 72.5% | [7] 68% | [8] 87.3% | [9] 68.5% | [10] 68.5%

O=C1/C(=C/c2ccc(F)cc2)CN(C(=O)C(Cl)Cl)C/C1=C\c1ccc(F)cc1
inactive: [5] 12.7% | [6] 23.5%
active: [1] -18.4% | [2] -31.4% | [3] -9.41% | [4] -53.8% | [7] -50.3% | [8] -95.1% | [9] 6.3% | [10] 5.22%

C=C1C(=O)O[C@H]2[C@H]1CC/C(COC(=O)c1ccc(C(=O)O)s1)=C\CC[C@@]1(C)O[C@@H]21
inactive: [3] 17.9% | [4] 48.6% | [5] 35.2% | [6] 96.6% | [9] 37.6% | [10] 42%
active: [1] -12.8% | [2] -25.9% | [7] -26.8% | [8] 0.215%

CCN(CC)c1ccc(/C=N/NC(=O)Cc2ccc(Nc3ccnc(C(F)(F)F)c3)cc2)c(O)c1
inactive: [1] 19.7% | [2] 25.8% | [3] 28.8% | [4] 48.2% | [5] 20.9% | [6] 28% | [7] 25.1% | [8] 32.4% | [9] 37.7% | [10] 18.3%

O=C(Nc1cnc(Nc2ccc(N3CCOCC3)nc2)nc1Oc1ccc(C(F)(F)F)cc1)c1ccncc1
inactive: [1] 19.3% | [2] 100% | [3] 86.6% | [4] 92.9% | [5] 80.3% | [6] 101% | [7] 94% | [8] 85% | [9] 81.6% | [10] 86%

C=C(C)[C@@H]1CC[C@]2(C(=O)N3CCN(C)CC3)CC[C@]3(C)[C@H](CC[C@@H]4[C@@]5(C)CC[C@H](OC(=O)c6ccccc6C(=O)O)C(C)(C)[C@@H]5CC[C@]43C)[C@@H]12
inactive: [1] 90.5% | [2] 96.7% | [3] 104% | [4] 104% | [5] 99.2% | [6] 104% | [7] 97.9% | [8] 110% | [9] 94.7% | [10] 104%

C#Cc1cccc(Nc2nc(C)nc3cc(NC(=O)CCl)ccc23)c1
active: [1] -40.4% | [2] -47.5% | [3] -15.4% | [4] -84.7% | [5] -42.2% | [6] 8.47% | [7] -56.7% | [8] -88.2% | [9] -11.6% | [10] -22%

Cc1ccc(S(=O)(=O)OCCCOS(=O)(=O)c2ccc(C)cc2)cc1
inactive: [1] 82.4% | [2] 76.2% | [3] 90% | [4] 125% | [5] 100% | [6] 115% | [7] 76.1% | [9] 99.8%

O=C(O)c1ccc(-c2ccc(/C=N/Nc3nc(Nc4ccccc4)nc(N4CCCCC4)n3)o2)cc1
inactive: [1] 65.5% | [2] 43.7% | [3] 48.7% | [4] 94.9% | [5] 77.1% | [6] 92% | [7] 45.2% | [8] 64.8% | [9] 40.7% | [10] 57.7%

CCN1CCN(C(=O)[C@]23CC[C@@H](C)[C@H](C)[C@@H]2C2=CC[C@@H]4[C@@]5(C)C/C(=C/c6cccnc6)C(=O)C(C)(C)[C@@H]5CC[C@@]4(C)[C@]2(C)CC3)CC1
inactive: [3] 32.6% | [4] 56.7% | [5] 26.7% | [6] 54.3% | [7] 50.9% | [9] 25.2% | [10] 26.7%
active: [1] -4.44% | [2] -15.2%

CN1CCN(c2ccc(NC(=O)c3cncnc3Nc3ccc(OCc4cccc(F)c4)c(Cl)c3)cc2)CC1
inactive: [1] 14.9% | [2] 70.2% | [3] 76.7% | [4] 76.3% | [5] 72.1% | [6] 103% | [7] 91.6% | [8] 81.7% | [9] 75% | [10] 75.2%

COc1cc2c(cc1OCCCCN1CCN(C(=S)SCCC(C#N)(c3ccccc3)c3ccccc3)CC1)N=C[C@@H]1CCCN1C2=O
active: [1] -44.1% | [2] -18% | [4] -17.1% | [5] -11.8% | [6] -7.37% | [7] -76.6% | [8] -85.9% | [9] -11.7%
inactive: [3] 15.9% | [10] 13.9%

CN(Cc1cc(Br)cc(Br)c1O)Cc1cc(Br)cc(Br)c1O
inactive: [1] 33.8% | [2] 27.6% | [3] 16.6% | [4] 68.9% | [5] 15.7% | [6] 56.4% | [7] 29.9% | [9] 58.9%
active: [8] 4.97% | [10] 9.38%

CN1CCN(Cc2ccc(NC(=O)c3cncc(C#Cc4cnc(N)c5ccc(F)cc45)c3)cc2C(F)(F)F)CC1
inactive: [3] 33.9% | [4] 44.7% | [5] 30.9% | [8] 19.7% | [9] 11.4% | [10] 35.3%
active: [1] -25.9% | [2] 4.27% | [6] -4.24% | [7] 0.192%

C/C=C(/C)n1cnc2c(Nc3ccccn3)nc(Cl)nc21
inactive: [1] 105% | [2] 98.2% | [3] 100% | [4] 98.4% | [5] 105% | [6] 111% | [7] 103% | [8] 111% | [9] 97.8% | [10] 108%

CN(C)CCCC1(c2ccc(F)cc2)OCc2cc(-c3cc4ccccc4s3)ccc21 (stereo unspecified)
active: [1] -15% | [2] -3.17% | [3] 7.22% | [7] -28%
inactive: [4] 55.8% | [5] 16.8% | [6] 68% | [9] 27.2% | [10] 23.7%

COc1ccc(-c2nc3c(N)c(CO)cnc3s2)cc1
inactive: [1] 93.5% | [2] 92.9% | [3] 103% | [4] 80.4% | [5] 101% | [6] 99.9% | [7] 84.7% | [8] 89.4% | [9] 92.8% | [10] 86.7%

COc1ccc(CCN(CC(=O)N(CC(N)=O)C2CCC[C@@H]2OCc2ccccc2)C(=O)CN(C(=O)CN(CCc2ccc(Cl)cc2)C(=O)CN(C(=O)CN(C)Cc2ccccc2F)[C@H](C)C2CCCCC2)[C@H](C)C2CCCCC2)cc1OC (stereo partly specified)
active: [1] -37.1% | [2] -0.194%
inactive: [3] 32.2% | [4] 49.2% | [5] 48.9% | [6] 38.4% | [7] 43.4% | [8] 32.5% | [9] 64.3% | [10] 79.2%

COc1ccc(/C=C(/C(=O)n2cnnn2)c2cc(OC)c(OC)c(OC)c2)cc1
inactive: [1] 14.8% | [3] 22.1% | [4] 41.2% | [5] 60.6% | [6] 14.6% | [7] 41.4% | [9] 13.5% | [10] 12.2%
active: [2] 3.48% | [8] 1.46%

CCOC(=O)C(=Cc1ccc(-c2ccccc2)cc1)C(=O)OCC
active: [1] 4.01% | [2] -3.52%
inactive: [3] 19.7% | [4] 71% | [5] 75.5% | [6] 95.6% | [7] 50.5% | [8] 52.8% | [9] 39.7% | [10] 19.6%

COc1cc(-c2nc3sccn3c2-c2ccnc(NCCNS(=O)(=O)c3ccc(Cl)cc3)n2)ccc1F
inactive: [1] 34.5% | [3] 12.3% | [4] 112% | [5] 21.3% | [6] 54.4% | [7] 41.8% | [8] 43.1% | [9] 49.5% | [10] 13.7%
active: [2] -18.9%

N#Cc1nc(-c2ccccc2)oc1S(=O)(=O)N1CCN(c2ccc(F)cc2)CC1
active: [1] -20.3%
inactive: [2] 36% | [3] 63.1% | [4] 102% | [5] 107% | [6] 109% | [7] 45.6% | [8] 51.9% | [9] 103% | [10] 96.4%

O=C(N/N=C\c1cccc([N+](=O)[O-])c1)N/N=C/c1cccc([N+](=O)[O-])c1
inactive: [1] 109% | [2] 97.1% | [3] 101% | [4] 114% | [5] 105% | [6] 101% | [7] 107% | [8] 112% | [9] 97.9% | [10] 106%

C#CCn1cnc2cnc(Nc3cccc(NC(=O)C=C)c3)nc21
inactive: [3] 84.1% [6.25 µM] | [4] 101% [6.25 µM] | [5] 90.8% [6.25 µM] | [6] 52.4% [6.25 µM] | [7] 75.2% [6.25 µM] | [8] 104% [6.25 µM] | [9] 74.5% [6.25 µM] | [10] 98.6% [6.25 µM]
active: [1] 4.73% [6.25 µM] | [2] -14% [6.25 µM]
